Test results reported in PubChem BioAssay (NCATS).
Records with an inconclusive call do not appear. A call without a number means that no potency is given here. Values without a mark were called inactive. Calls of active or inactive are those of the source. Calls come from the whole dose curve; as a rule, active = well fitted curve in the direction sought with a large enough effect; inconclusive = small, poorly fitted or top-dose-only effect, or another doubt; inactive = no such curve, though single readings can be large; an effect the other way counts as inactive or inconclusive.

What was measured:
[1] = target: Rap guanine nucleotide exchange factor 3 (Homo sapiens) (UniProt O95398); assay: Confirmatory qHTS for antagonist of cAMP-regulated guanine nucleotide exchange factor 3 (EPAC1) (AID 1645880); note: nearly all actives have a fitted effect of over 55% in size; note: potency is the fitted concentration of half-maximal effect
Chain of Rap guanine nucleotide exchange factor 3 (Homo sapiens) (O95398 whole entry, looked up): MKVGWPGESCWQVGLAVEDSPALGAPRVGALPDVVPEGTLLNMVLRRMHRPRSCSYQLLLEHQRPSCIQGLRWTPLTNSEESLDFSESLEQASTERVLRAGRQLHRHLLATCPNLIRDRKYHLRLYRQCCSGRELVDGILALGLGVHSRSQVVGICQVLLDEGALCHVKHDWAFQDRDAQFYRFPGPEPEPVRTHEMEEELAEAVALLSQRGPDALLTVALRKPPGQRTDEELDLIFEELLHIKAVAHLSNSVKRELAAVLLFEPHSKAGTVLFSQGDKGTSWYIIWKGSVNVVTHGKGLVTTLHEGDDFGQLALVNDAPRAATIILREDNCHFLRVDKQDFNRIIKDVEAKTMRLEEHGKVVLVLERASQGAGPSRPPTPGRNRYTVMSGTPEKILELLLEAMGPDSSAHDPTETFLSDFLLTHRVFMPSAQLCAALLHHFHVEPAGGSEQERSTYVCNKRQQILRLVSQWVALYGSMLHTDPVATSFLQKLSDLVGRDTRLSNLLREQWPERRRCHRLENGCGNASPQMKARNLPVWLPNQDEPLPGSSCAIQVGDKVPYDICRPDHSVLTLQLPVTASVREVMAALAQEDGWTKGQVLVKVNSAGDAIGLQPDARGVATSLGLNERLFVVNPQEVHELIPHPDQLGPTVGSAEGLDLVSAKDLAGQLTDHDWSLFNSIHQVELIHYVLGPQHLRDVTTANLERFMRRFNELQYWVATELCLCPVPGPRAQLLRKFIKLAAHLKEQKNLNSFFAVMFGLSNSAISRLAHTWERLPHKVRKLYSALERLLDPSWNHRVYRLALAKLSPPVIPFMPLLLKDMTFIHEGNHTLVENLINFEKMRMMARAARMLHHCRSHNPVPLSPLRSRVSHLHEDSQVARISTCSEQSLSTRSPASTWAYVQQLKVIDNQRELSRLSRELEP
Summary of the method: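 Released BODIPY-GDP fluoresces less than Rap1-bound BODIPY-GDP; the signal is followed at 480/540 nm at 5-min intervals over 30 min, after 5 min at room temperature. Reactions contain 100 nM EPAC1, 250 nM RAP1B-BODIPY-GDP and 50 uM GDP; results are normalized to ATA and DMSO.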

[2] = target: Rap guanine nucleotide exchange factor 3 (Homo sapiens) (UniProt O95398); assay: Confirmatory qHTS for agonist of cAMP-regulated guanine nucleotide exchange factor 3 (EPAC1) (AID 1645881);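 note: EPAC1 catalysed release of BODIPY-GDP from Rap1B seen as fluorescence loss; nearly all actives have a fitted effect of over 75% in size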
[3] = target: Rap guanine nucleotide exchange factor 4 (Homo sapiens) (UniProt Q8WZA2); assay: Confirmatory qHTS for agonist of cAMP-regulated guanine nucleotide exchange factor 4 (EPAC2) (AID 1645884);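 note: nucleotide exchange releases bodipy-GDP from Rap1 and this lowers its fluorescence; nearly all actives have a fitted effect of over 65% in size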
Chain of Rap guanine nucleotide exchange factor 4 (Homo sapiens) (Q8WZA2 whole entry, looked up): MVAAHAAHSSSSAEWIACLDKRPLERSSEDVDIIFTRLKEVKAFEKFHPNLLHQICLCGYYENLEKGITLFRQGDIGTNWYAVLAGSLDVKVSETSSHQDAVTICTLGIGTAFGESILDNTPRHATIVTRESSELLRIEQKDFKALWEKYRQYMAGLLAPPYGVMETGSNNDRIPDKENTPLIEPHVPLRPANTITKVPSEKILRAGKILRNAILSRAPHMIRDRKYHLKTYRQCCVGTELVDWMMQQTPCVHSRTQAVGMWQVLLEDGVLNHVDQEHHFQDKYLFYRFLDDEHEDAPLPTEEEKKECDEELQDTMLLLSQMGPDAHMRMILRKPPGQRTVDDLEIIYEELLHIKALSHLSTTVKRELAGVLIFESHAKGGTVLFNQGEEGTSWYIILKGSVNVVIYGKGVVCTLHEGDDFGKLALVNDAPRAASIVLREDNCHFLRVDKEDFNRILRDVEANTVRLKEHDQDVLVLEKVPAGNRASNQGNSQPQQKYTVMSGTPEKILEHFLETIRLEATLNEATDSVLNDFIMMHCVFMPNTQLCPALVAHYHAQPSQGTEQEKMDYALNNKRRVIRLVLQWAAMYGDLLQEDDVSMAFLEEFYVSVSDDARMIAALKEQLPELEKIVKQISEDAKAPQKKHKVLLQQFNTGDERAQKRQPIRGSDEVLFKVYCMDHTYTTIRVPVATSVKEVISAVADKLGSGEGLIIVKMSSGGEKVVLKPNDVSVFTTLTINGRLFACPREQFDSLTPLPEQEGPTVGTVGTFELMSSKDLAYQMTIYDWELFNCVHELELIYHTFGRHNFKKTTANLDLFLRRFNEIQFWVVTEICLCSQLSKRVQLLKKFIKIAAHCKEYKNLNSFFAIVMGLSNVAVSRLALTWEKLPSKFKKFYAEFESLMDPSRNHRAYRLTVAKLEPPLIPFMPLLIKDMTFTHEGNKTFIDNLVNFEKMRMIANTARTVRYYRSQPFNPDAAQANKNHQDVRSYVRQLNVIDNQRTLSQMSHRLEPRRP

[4] = target: Rap guanine nucleotide exchange factor 4 (Homo sapiens) (UniProt Q8WZA2); assay: Confirmatory qHTS for antagonist of cAMP-regulated guanine nucleotide exchange factor 4 (EPAC2) (AID 1645885); note: nearly all actives have a fitted effect of over 25% in size; note: potency is the fitted concentration of half-maximal effect
[5] = target: Rap guanine nucleotide exchange factor 3 (Homo sapiens) (UniProt O95398); assay: Counterscreen qHTS for antagonist of cAMP-regulated guanine nucleotide exchange factor 3 (EPAC1) (AID 1645888)
Summary of the method: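 Measured: fluorescence of BODIPY-GDP bound to Rap1B, which falls as exchange proceeds. Conditions include 50 uM competing GDP, 5 and 30 min reads, and a later cAMP challenge for antagonist detection.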

Row | SMILES | Potency [1] | Potency [2] | activation [3] | Potency [4] | activity change, negative = inhibition [5] | Potency [3] | Potency [5] | outcome [4]
1 | Clc1ccc2nc(C3CCCCC3)c(CC3CCCCC3)n2c1 | inactive | inactive | -3.07% [at 17.1 µM, percent relative to cAMP agonist control] | inactive | -0.327% [at 30.8 µM] | – | – | –
2 | Cc1ccc(S(=O)(=O)N2CCC(C(=O)Nc3ccccc3N3CCCCC3)CC2)cc1C | inactive | inactive | – | inactive | – | inactive | inactive | –
3 | O=C(CSc1nnc(-c2cccnc2)n1CCc1ccccc1)NCc1ccccc1 | inactive | inactive | 4.59% [at 17.1 µM, percent relative to cAMP agonist control] | inactive | -2.95% [at 30.8 µM] | – | – | –
4 | O=C1CC(=O)N(CCc2ccccc2)C(=O)N1CCc1ccccc1 | inactive | inactive | – | inactive | – | inactive | inactive | –
5 | Cc1ccc(-c2sc(-c3ccccc3)nc2CC(=O)Nc2ccccc2F)cc1 | inactive | inactive | – | inactive | – | inactive | inactive | –
6 | Fc1ccc(-c2noc3ncnc(N4CCN(c5ccccc5)CC4)c23)cc1 | inactive | inactive | – | inactive | – | inactive | inactive | –
7 | NC(=O)C1CCN(C(=O)Nc2csc3ccccc23)CC1 | inactive | inactive | – | 12 µM (active) | – | inactive | inactive | –
8 | CC1CC(C)CN(C(=O)COC(=O)CNC(=O)C23CC4CC(CC(C4)C2)C3)C1 (stereo not given) | inactive | inactive | – | inactive | – | inactive | inactive | –
9 | Cc1ccc(NC(=O)C2CCN(S(=O)(=O)c3ccc4c(c3)OCCCO4)CC2)nc1 | inactive | inactive | 6.5% [at 17.1 µM, percent relative to cAMP agonist control] | inactive | 13.4% [at 30.8 µM] | – | – | –
10 | COc1cc(/C=C(/C#N)c2nc(-c3cc4ccccc4oc3=O)cs2)ccc1O | inactive | inactive | – | – | – | inactive | inactive | inactive [at 12.7 µM]
11 | COc1ccccc1-c1ccc(Nc2cccc(C(F)(F)F)c2)nn1 | inactive | inactive | – | inactive | – | inactive | inactive | –
12 | O=C(Nc1nncs1)c1ccccc1NS(=O)(=O)c1cccs1 | inactive | inactive | – | inactive | – | inactive | inactive | –
13 | CCN(CC)S(=O)(=O)c1cccc(-c2nnc(SCC(N)=O)n2C)c1 | inactive | inactive | – | inactive | – | inactive | inactive | –
14 | Cc1nc(SCC(=O)N2CCCCCC2)[nH]c(=O)c1C | inactive | inactive | – | inactive | – | inactive | inactive | –
15 | COCCN(CCOC)Cc1cc(=O)oc2cc(C)c(C)cc12 | inactive | inactive | 2.1% [at 17.1 µM, percent relative to cAMP agonist control] | inactive | -13% [at 30.8 µM] | – | – | –
16 | COc1cc2cnc(-c3ccccc3)c(C(=O)c3ccc(F)cc3)c2cc1OC | inactive | inactive | 4.26% [at 17.1 µM, percent relative to cAMP agonist control] | inactive | -6.2% [at 30.8 µM] | – | – | –
17 | Nc1nc2c(ncn2[C@@H]2O[C@H](CNCc3ccccc3)[C@@H](O)[C@H]2O)c(=O)[nH]1 | inactive | inactive | – | inactive | – | inactive | inactive | –
18 | CCOC(=O)C1CCN(C(c2cc(OC)c(OC)c(OC)c2)c2sc3nc(C)nn3c2O)CC1 (stereo not given) | inactive | inactive | 3.51% [at 17.1 µM, percent relative to cAMP agonist control] | inactive | -38.9% [at 30.8 µM] | – | – | –
19 | O=C(O)c1ccccc1NS(=O)(=O)c1ccc(NN=Cc2ccc(F)cc2)c([N+](=O)[O-])c1 | 26.9 µM (active) | inactive | – | inactive | – | inactive | inactive | –

Row | SMILES | Potency [1] | Potency [2] | activation [3] | Potency [4] | activity change, negative = inhibition [5] | Potency [3] | Potency [5] | outcome [4]
20 | Cc1c(C(=O)N2c3ccccc3CC2C)oc2ccccc12 (stereo not given) | inactive | inactive | – | inactive | – | inactive | inactive | –
21 | O=C(c1ccc([N+](=O)[O-])o1)N1CCN(c2nc3c(Cl)cccc3s2)CC1 | inactive | inactive | – | inactive | – | inactive | inactive | –
22 | O=C1OC(c2ccccc2)/C(=C(/O)c2ccccc2)C1=O (stereo not given) | inactive | inactive | 9.85% [at 17.1 µM, percent relative to cAMP agonist control] | inactive | -5.63% [at 30.8 µM] | – | – | –
23 | Fc1ccc(C(Nc2ccccn2)c2c[nH]c3ccccc23)cc1 (stereo not given) | inactive | inactive | 7.5% [at 17.1 µM, percent relative to cAMP agonist control] | inactive | -2.83% [at 30.8 µM] | – | – | –
24 | COc1ccc(N(Cc2cccs2)C(=O)c2ccco2)cc1 | inactive | inactive | – | – | – | inactive | inactive | inactive [at 12.7 µM]
25 | CC(=O)Nc1ccc(NC(=O)CCC(=O)OCC(=O)c2ccc(C)c([N+](=O)[O-])c2)cc1 | inactive | inactive | – | inactive | – | inactive | inactive | –
26 | Cc1cccc(NCC(=O)N/N=C\c2ccc[nH]2)c1 | inactive | inactive | – | inactive | – | inactive | inactive | –
27 | CCc1ccc(/C=C2/SC(=S)N(CCCC(=O)Nc3ccccc3C(=O)O)C2=O)cc1 | 75.7 µM (active) | inactive | – | inactive | – | inactive | inactive | –
28 | CC(Oc1ccc(-c2nnco2)cc1)C(=O)N1CCOCC1 (stereo not given) | inactive | inactive | – | inactive | – | inactive | inactive | –
29 | O=C(c1ccc2nc(N3CCOCC3)sc2c1)N1CCC(Cc2ccccc2)CC1 | inactive | inactive | – | inactive | – | inactive | inactive | –
30 | O=C1C=C(Nc2cccnc2)c2ccccc2C1=O | 67.5 µM (active) | inactive | – | – | – | inactive | inactive | inactive [at 12.7 µM]
31 | O=C(Nc1ccccn1)c1cccc(S(=O)(=O)N2CCc3ccccc3C2)c1 | inactive | inactive | – | inactive | – | inactive | inactive | –
32 | O=C(c1ccco1)N(Cc1ccc([N+](=O)[O-])cc1)c1ccc(Br)cc1 | inactive | inactive | -0.906% [at 17.1 µM, percent relative to cAMP agonist control] | inactive | 10.5% [at 30.8 µM] | – | – | –
33 | COc1cc2c(C#N)c(N3CCCC3)nc(N)c2c(N)n1 | 37.9 µM (active) | inactive | – | inactive | – | inactive | inactive | –
34 | CSc1nc2c(c(C(F)(F)F)n1)CC(C)CC2 (stereo not given) | inactive | inactive | – | inactive | – | inactive | inactive | –
35 | CSc1nc(N2CCOCC2)c2c3c(sc2n1)CCC3 | inactive | inactive | – | inactive | – | inactive | inactive | –
36 | COc1ccc(C(C#N)N2N=C(C)CC2c2ccccc2)cc1 (stereo not given) | inactive | inactive | – | 47.8 µM (active) | – | inactive | inactive | –
37 | Cc1ccc2nc(-c3ccccc3)c(Cc3ccccn3)n2c1 | inactive | inactive | – | inactive | – | inactive | inactive | –
